Assay results from PubChem BioAssay AID1159580 (chemical genetic matrix, 2015).
Values joined by “and” are separate entries in the source; they are usually repeats but may differ in a detail not shown here. Equal entries are not always repeated. About 2,000 (36%) of roughly 5,500 compounds were called active. Inconclusive results (about 18%) are left out. No stated cut-off is given here; in the data, active means normalized growth mostly below about 0.91 (no sharp cut-off); inconclusive means no clear call, values can overlap the other calls; inactive means mostly above about 0.92. The list shows a part of the results.

Assay: chemical genetic growth profiling, strain panel (AID 1159580);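 further: tested at 20 µM; growth read once vehicle control cultures reached saturation at 30 °C; 1 = growth at the plate median or of vehicle wells; lower values mean less growth of the strain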
Settings: growth OD

Measured: normalized growth

O=C(O)c1cccnc1C(=O)O
inactive: S. cerevisiae deletion strains, locus YJR066W, strain TOR1, hits give low values 0.979 | S. cerevisiae deletion strains, locus YJR075W, strain HOC1, hits give low values 1.08 | S. cerevisiae deletion strains, locus YKL009W, strain mrt4, hits give low values 1.03 | S. cerevisiae deletion strains, locus YKL068W, hits give low values 0.982 | S. cerevisiae deletion strains, locus YKL085W, strain MDH1 (second series), hits give low values 0.982 | S. cerevisiae deletion strains, locus YKL085W, strain MDH1, hits give low values 0.982 | S. cerevisiae deletion strains, locus YKL160W, strain elf1, hits give low values 0.999 | S. cerevisiae deletion strains, locus YKL190W, strain CNB1, hits give low values 1.01 | S. cerevisiae deletion strains, locus YKR001C, strain vps1, hits give low values 0.986 | S. cerevisiae deletion strains, locus YKR026C, strain gcn3, hits give low values 0.981 | S. cerevisiae deletion strains, locus YKR091W, strain srl3, hits give low values 0.999 | S. cerevisiae deletion strains, locus YLL001W, strain dnm1, hits give low values 1.04 | S. cerevisiae deletion strains, locus YLL026W, hits give low values 1.01 | S. cerevisiae deletion strains, locus YLL041C, strain sdh2, hits give low values 1 | S. cerevisiae deletion strains, locus YLR027C, strain aat2, hits give low values 1.01 | S. cerevisiae deletion strains, locus YLR039C, strain RIC1, hits give low values 1.08 | S. cerevisiae deletion strains, locus YLR058C, strain SHM2, hits give low values 1.02 | S. cerevisiae deletion strains, locus YLR102C, strain apc9, hits give low values 0.985 | S. cerevisiae deletion strains, locus YLR113W, strain HOG1, hits give low values 0.996 | S. cerevisiae deletion strains, locus YLR221C, strain rsa3, hits give low values 1.04 | S. cerevisiae deletion strains, locus YLR258W, strain gsy2, hits give low values 1.01 | S. cerevisiae deletion strains, locus YLR262C, strain YPT6 (second series), hits give low values 1.01 | S. cerevisiae deletion strains, locus YLR262C, strain YPT6, hits give low values 1.09 | S. cerevisiae deletion strains, locus YLR268W, strain sec22, hits give low values 1.01 | S. cerevisiae deletion strains, locus YLR320W, strain mms22, hits give low values 1.04 | S. cerevisiae deletion strains, locus YLR330W, strain CHS5, hits give low values 1.01 | S. cerevisiae deletion strains, locus YLR342W, strain FKS1 (second series), hits give low values 1.01 | S. cerevisiae deletion strains, locus YLR342W, strain FKS1, hits give low values 1.01 | S. cerevisiae deletion strains, locus YLR357W, strain rsc2, hits give low values 0.987 | S. cerevisiae deletion strains, locus YLR370C, strain arc18, hits give low values 0.984 | S. cerevisiae deletion strains, locus YLR371W, strain rom2, hits give low values 0.986 | S. cerevisiae deletion strains, locus YLR384C, strain iki3, hits give low values 1.01 | S. cerevisiae deletion strains, locus YLR418C, strain cdc73, hits give low values 1.04 | S. cerevisiae deletion strains, locus YML016C, strain PPZ1, hits give low values 1.01 | S. cerevisiae deletion strains, locus YML032C, strain rad52, hits give low values 1.01 | S. cerevisiae deletion strains, locus YML120C, strain ndi1, hits give low values 1 | S. cerevisiae deletion strains, locus YML124C, strain tub3, hits give low values 0.989 | S. cerevisiae deletion strains, locus YMR058W, strain fet3, hits give low values 1 | S. cerevisiae deletion strains, locus YMR078C, strain ctf18, hits give low values 0.99 | S. cerevisiae deletion strains, locus YMR125W, strain sto1, hits give low values 1 | S. cerevisiae deletion strains, locus YMR129W, hits give low values 0.987 | S. cerevisiae deletion strains, locus YMR205C, strain PFK2, hits give low values 0.988 | S. cerevisiae deletion strains, locus YMR223W, strain ubp8, hits give low values 1.01 | S. cerevisiae deletion strains, locus YMR231W, strain pep5, hits give low values 0.996 | S. cerevisiae deletion strains, locus YMR307W, strain GAS1, hits give low values 1.02 and 0.993 | S. cerevisiae deletion strains, locus YNL067W, strain RPL9B, hits give low values 1.06 | S. cerevisiae deletion strains, locus YNL071W, strain lat1, hits give low values 0.998 | S. cerevisiae deletion strains, locus YNL128W, strain TEP1, hits give low values 1.03 and 1.01 | S. cerevisiae deletion strains, locus YNL175C, strain NOP13, hits give low values 1.02 | S. cerevisiae deletion strains, locus YNL183C, strain NPR1, hits give low values 0.934 | S. cerevisiae deletion strains, locus YNL197C, strain WHI3, hits give low values 1.01 | S. cerevisiae deletion strains, locus YNL209W, strain ssb2, hits give low values 0.994 | S. cerevisiae deletion strains, locus YNL224C, strain SQS1, hits give low values 0.998 | S. cerevisiae deletion strains, locus YNL233W, strain BNI4, hits give low values 1.06 | S. cerevisiae deletion strains, locus YNL248C, strain rpa49, hits give low values 0.997 | S. cerevisiae deletion strains, locus YNL250W, strain rad50, hits give low values 0.984 | S. cerevisiae deletion strains, locus YNL271C, strain bni1, hits give low values 0.962 | S. cerevisiae deletion strains, locus YNL298W, strain CLA4, hits give low values 0.977 | S. cerevisiae deletion strains, locus YNL307C, strain MCK1, hits give low values 1.01 | S. cerevisiae deletion strains, locus YNL322C, strain KRE1 (second series), hits give low values 0.985 | S. cerevisiae deletion strains, locus YNL322C, strain KRE1, hits give low values 1.01 | S. cerevisiae deletion strains, locus YNR049C, strain mso1, hits give low values 0.989 | S. cerevisiae deletion strains, locus YNR052C, strain pop2, hits give low values 0.996 | S. cerevisiae deletion strains, locus YOL006C, strain TOP1, hits give low values 1.11 | S. cerevisiae deletion strains, locus YOL012C, strain htz1 1.66 | S. cerevisiae deletion strains, locus YOL147C, strain pex11, hits give low values 0.99 | S. cerevisiae deletion strains, locus YOR001W, strain rrp6, hits give low values 1.04 | S. cerevisiae deletion strains, locus YOR061W, strain CKA2, hits give low values 1.02 | S. cerevisiae deletion strains, locus YOR069W, strain VPS5, hits give low values 1.02 | S. cerevisiae deletion strains, locus YOR070C, strain gyp1, hits give low values 0.998 | S. cerevisiae deletion strains, locus YOR080W, strain dia2, hits give low values 0.974 | S. cerevisiae deletion strains, locus YOR083W, strain WHI5 (second series), hits give low values 1.03 | S. cerevisiae deletion strains, locus YOR083W, strain WHI5, hits give low values 0.945 | S. cerevisiae deletion strains, locus YOR106W, strain vam3, hits give low values 0.991 | S. cerevisiae deletion strains, locus YOR136W, strain idh2, hits give low values 1.02 | S. cerevisiae deletion strains, locus YOR144C, strain elg1, hits give low values 0.979 | S. cerevisiae deletion strains, locus YOR184W, strain ser1, hits give low values 0.998 | S. cerevisiae deletion strains, locus YOR231W, strain MKK1, hits give low values 1.03 | S. cerevisiae deletion strains, locus YOR265W, strain rbl2, hits give low values 0.989 | S. cerevisiae deletion strains, locus YOR270C, strain vph1, hits give low values 0.984 | S. cerevisiae deletion strains, locus YOR290C, strain snf2, hits give low values 0.987 | S. cerevisiae deletion strains, locus YOR316C, strain cot1, hits give low values 0.993 | S. cerevisiae deletion strains, locus YPL051W, strain arl3, hits give low values 1.02 | S. cerevisiae deletion strains, locus YPL055C, strain LGE1, hits give low values 1.11 | S. cerevisiae deletion strains, locus YPL078C, strain atp4, hits give low values 1.05 | S. cerevisiae deletion strains, locus YPL106C, strain sse1, hits give low values 1.06 | S. cerevisiae deletion strains, locus YPL240C, strain hsp82, hits give low values 0.994 | S. cerevisiae deletion strains, locus YPL256C, strain CLN2, hits give low values 1 | S. cerevisiae deletion strains, locus YPR119W, strain clb2, hits give low values 0.988 | S. cerevisiae deletion strains, locus YPR141C, strain kar3, hits give low values 0.978 | S. cerevisiae deletion strains, locus YPR163C, strain tif3, hits give low values 0.996 | S. cerevisiae deletion strains, locus YPR167C, strain met16, hits give low values 0.983 | S. cerevisiae deletion strains, strain wtn01, hits give low values 0.997 | S. cerevisiae strains, strain wild type, hits give low values 1.02
